Compounds with a hit are over-represented: about 17% of the library has one in this group of screens.
ATXN2 expr inh: inhibitors of ATXN2 expression; HEK-293 ATXN2-luciferase reporter, luminescence, 24 h; Potency, µM (highest dose often 57 µM), inactives show at the top dose activity change, negative = inhibition, usual class: inhibitors; hit rate 0.72% among 360,000; AID 1745845; further: on the % scale 0 is the no-effect control and ±100 the full control effect; nearly all actives have a fitted effect of over 55% in size
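qHTS (up to 57 uM final) was run with 24 h compound exposure of reporter cells at 37 °C. Each well was multiplexed: SteadyGlo luminescence measured ATXN2-luciferase expression after a fluorogenic Gly-Phe-AFC viability readout (25 uM final).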
DT40 TDP1 no CPT: qHTS for Inhibitors of human tyrosyl-DNA phosphodiesterase 1 (TDP1): qHTS in cells in absence of CPT; DT40 Tdp1-/- hTDP1 cells, no CPT, ATP luminescence, 48 h; Potency, µM (top dose mostly 46.2 µM), inactives show top-dose activity change, negative = growth inhibition, actives largely listed as inhibitors; hit rate 15% among 420,000; AID 686978, 2013; further: on the % scale 0 is the no-effect control and ±100 the full control effect; nearly all actives have a fitted effect of over 55% in size
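Cells were dispensed at 400 per well, compounds added by pin tool, plates incubated ≥48 hr at 37 °C, then CellTiter-Glo added for 30 min at room temperature before luminescence reading. Line: DT40 Tdp1-/- complemented with hTDP1; camptothecin omitted.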
S2 tox: cell viability loss in ATXN counter-screen; hit rate 0.49% among 400,000; Potency, µM (highest dose often 56.7 µM), most hits filed as cytotoxic; S2 cells (HEK-293 line with an ATXN2-luciferase reporter) viability, CellTiter-Fluor protease fluorescence, 24 h; further: nearly all actives have a fitted effect of over 40% in size
HepG2 tox: kills HepG2 cells in TGF-b inhibitor counter-screen; hit rate 0.76% among 410,000; HepG2 CAGA-GFP viability, ATP luminescence, 18 h; Potency, µM (series often up to 46.1 µM), for the others: at the highest dose activity change, negative = cytotoxicity, actives largely listed as cytotoxic
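CellTiter-Glo luminescence gave cytotoxicity after 18 hours at 37 degrees C. The cells were HepG2 CAGA-GFP in 1% FBS DMEM, stimulated with 500 pg/mL TGF-beta after compound addition. %Activity was normalised to no-cell wells (complete cell-killing) and DMSO (no toxicity), and curves were fitted and classified.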
TGFb SMAD3 inh: inhibitors of TGF-b signaling; Potency, µM (top dose mostly 46.1 µM), inactives show at the top dose activity, negative = inhibition, actives largely listed as inhibitors; HepG2 CAGA-GFP TGF-b/SMAD3 reporter, GFP fluorescence, 18 h; TGF-beta stimulated, 500 pg/mL final; hit rate 1.2% among 410,000; further: on the % scale 0 is the no-effect control and ±100 the full control effect; nearly all actives have a fitted effect of over 65% in size
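Read-out: total well GFP (ex488/em500-530) summed from mean per-cell fluorescence. Cells: HEPG2 CAGA-GFP, 1% FBS DMEM, 18 h at 37 degrees C with 500 pg/mL final TGF-beta. Unstimulated wells served as the full-inhibition control; stimulated DMSO wells = 0%.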
DT40 TDP1 CPT: growth inhibition of DT40 Tdp1-/-;hTDP1 cells with camptothecin (screen for TDP1 inhibitors). chicken DT40 Tdp1-/-;hTDP1 cells + 20 nM CPT, ATP luminescence, 48 h. Potency, µM (series often up to 46.2 µM), without a hit: top-dose activity change, negative = growth inhibition, usual class: inhibitors. hit rate 12% among 420,000. AID 686979; further: on the % scale 0 is the no-effect control and ±100 the full control effect; nearly all actives have a fitted effect of over 55% in size
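Chicken DT40 Tdp1-/- cells complemented with human TDP1, 400 cells/well, exposed to compounds plus 20 nM camptothecin for at least 48 h at 37 C; viability read as ATP content by CellTiter-Glo luminescence.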
Starred values were filed as active, the others as inactive; i = inactive; ? = inconclusive; · = no result shown; ! = not active in a repeat; [ ] = dose if it differs, or a comment. The call rests on the fitted dose curve; in most records, active means well fitted curve in the direction sought with a large enough effect; inconclusive means small, poorly fitted or top-dose-only effect, or another doubt; inactive means no such curve, though single readings can be large; an effect the other way counts as inactive or inconclusive. Potency means the concentration at half of the fitted maximal effect.

SMILES	ATXN2 expr inh	DT40 TDP1 no CPT	S2 tox	HepG2 tox	TGFb SMAD3 inh	DT40 TDP1 CPT
COc1ccc(C(=O)c2cc([N+](=O)[O-])ccc2N2CCOCC2)cc1	-6.0%	0.0326µM*	?	-23.0%	?	0.0259µM*
O=C(Nc1ccc(F)cc1)C(c1ccccc1)N1CCN(c2ccncc2)CC1 (centres undefined)	·	?	·	·	·	-0.3%
CCOC(=O)C1=C(c2ccccc2)NC(SC)=C(C#N)C1c1ccco1 (centres undefined)	-3.4%	20.6µM*	i	-8.4%	-23.7%	18.4µM*
Cc1cnc(SCCN2CCOCC2)nc1C1CCCN(C(=O)c2cccc3c(C)c(C)[nH]c23)C1 (centres undefined)	·	16.4µM*	i	·	·	-0.1%[9.04 µM]
COc1ccc(C(=O)NCC(c2cccnc2)N2CCN(c3ccccc3F)CC2)cc1OC (centres undefined)	-8.6%	?	i	-26.1%	-25.2%	?
COc1ccc(-c2csc3ncnc(N4CCN(S(=O)(=O)c5ccc(Cl)s5)CC4)c23)cc1	5.4%	29.1µM*	i	11.7%	2.8%	?
Cc1cccc(C)c1Nc1nnc(SCC(=O)Nc2cc(S(=O)(=O)N3CCCCC3)ccc2Cl)s1	-4.2%	20.6µM*	i	-12.8%	-17.4%	?
CCCOc1cc(N)ccc1C(=O)OCCN(CC)CC	1.5%	?	i	-0.7%	-1.3%	0.128µM*!
CCc1nc(NC(=O)c2sc(C)nc2C)sc1C(=O)OC	0.6%	-0.7%	i	-25.1%	10.5%	-8.1%
O=C(CSc1nc2ccccc2c(=O)n1CCCN1CCOCC1)N1CCN(c2ccccc2)CC1	-15.1%	?	i	0.2%	-3.3%	-10.4%
Nn1c(SCc2nc3ccccn3c2Br)nnc1-c1cccnc1	-0.1%	-12.9%	i	-21.6%	-7.4%	-7.0%
N#C/C(=C(/O)c1ccc(Cl)c([N+](=O)[O-])c1)c1nc2ccccc2[nH]1	-17.2%	?	i	-40.4%	-26.6%	14.6µM*
CC(C)CCNC(=O)c1ccc2nc(CCc3ccccc3)oc2c1	11.6%	-19.1%	i	-30.2%	3.0%	8.1%
CCOC(=O)N1CCN(C(=O)c2ccc3c(=O)n(Cc4ccc(OC)cc4)c(=S)[nH]c3c2)CC1	-18.9%	?	i	-32.9%	-10.3%	?
Cc1ccc(S(=O)(=O)CCC(=O)OCC(=O)NC(C)c2ccccc2)cc1 (centres undefined)	·	-24.8%	·	21.4%	36.1%	-3.2%
O=S1(=O)CCC(NC(=S)SCCOc2ccccc2)C1 (centres undefined)	-17.7%	10.3µM*	?	-39.9%	20µM*	8.2µM*
Cc1ccccc1-n1c(SCC(N)=O)nc2sc(-c3ccccc3)cc2c1=O	13.2%	18.4µM*	i	2.3%	10.5%	?
Cc1cccc(C(=O)Nc2ccc3nc(SCCOc4ccccc4)sc3c2)c1	-7.5%	?	?	-11.2%	?	?
CCOC(=O)C1=CC[C@@H](c2ccccc2)N(S(=O)(=O)c2ccc(C)cc2)[C@H]1c1ccc(C#N)cc1	-4.5%	9.2µM*	i	-5.4%	?	11.6µM*
COc1ccc(CNC(=O)c2ccc(-n3ccnc3)c3ccoc23)cc1OC	-3.2%	?	i	5.5%	-7.2%	18.4µM*
CCC(C(N)=NCCc1ccc(OC)c(OC)c1)c1ccccc1 (centres undefined)	-9.9%	8.2µM*	i	-27.1%	-10.0%	14.6µM*
Cn1nc(C(C)(C)C)cc1C(=O)N1CCCCC1c1cc(C(=O)Nc2ccccc2Cl)no1 (centres undefined)	-24.0%	20.6µM*	i	-7.7%	?	20.6µM*
CCN(CC(=O)NCc1ccc(Cl)cc1)C(=O)c1cnc(Cl)c(Cl)c1	3.3%	-11.7%	i	-13.7%	-4.7%	-19.9%
COCCn1c(C)cc(O)c(C(c2ccccc2F)N2CCN(c3ccccc3)CC2)c1=O (centres undefined)	·	-19.4%	·	13.2%	-0.7%	-20.5%
C=CCN(CC=C)S(=O)(=O)c1ccc(NC(=S)NC(=O)C2CC2)cc1	-20.9%	13µM*	i	-20.6%	17.8µM*	23.1µM*
SMILES	ATXN2 expr inh	DT40 TDP1 no CPT	S2 tox	HepG2 tox	TGFb SMAD3 inh	DT40 TDP1 CPT
Cc1ccc(NC(=O)Nc2nnc(N3CCCC3)s2)c(C)c1	1.1%	-4.0%	i	5.1%	-2.0%	-1.2%
O=[N+]([O-])c1ccc(COc2ccc(CN3CCOCC3)cc2)cc1	0.6%	23.1µM*	i	-3.7%	-4.0%	?
Cc1ccc(NC(=O)COC(=O)C2(C)CC2(Cl)Cl)cc1S(=O)(=O)N1CCOCC1 (centres undefined)	13.6%	23.1µM*	i	-27.8%	-12.8%	20.6µM*
CC(O)Cn1cnc2c1c(=O)n(C)c(=O)n2C (centres undefined)	-17.1%	7.3%	i	-5.0%	-10.4%	-2.6%
Clc1ccc(OCCCCCN2CCCC2)c(Br)c1	-24.6%[11.3 µM]	23.1µM*	i	0.5%	?	?
CN(C)CCCN(C(=O)CCS(=O)(=O)c1ccccc1)c1nc2cc3c(cc2s1)OCO3	?	1.46µM*	?	-107.2%	?	1.3µM*
COCCCNc1c2c3c(cccc3[nH]c1=O)C(=O)c1ccccc1-2	-38.2%	16.4µM*	·	-15.2%	-83.6%	14.6µM*
Cc1nn(-c2ccccc2)c(Cl)c1/C=N/NC(=O)c1ccnn1C	·	?	i	-14.2%	-4.6%	-10.2%
COc1ccc(-c2sc(Nc3ccccc3)n[n+]2-c2ccc(F)cc2)cc1Br	-15.4%	18.4µM*	?	-33.3%	-5.1%	5.8µM*
COc1cc(OC)cc(C(=O)NCCC(c2ccccc2)c2ccccc2)c1	·	?	i	-29.7%	-11.9%	?
Cc1oc2cc3oc(=O)c(CCC(=O)NCCCN4CCCC4=O)c(C)c3cc2c1C	2.7%	?	i	-1.4%	-24.4%	14.6µM*
Cc1ccc(NC(=O)C2CCCN(S(=O)(=O)c3ccc4c(c3)CCCC(=O)N4)C2)cc1N(C)C (centres undefined)	-23.5%	·	?	-19.0%	-13.2%	·
CC(C)(C)c1cc(NC(=O)c2cc(F)c(F)c(F)c2F)no1	15.7%	?	i	-10.7%	6.6%	29.1µM*
c1csc(-c2nc3ccccc3[nH]2)c1	28.2%	-21.7%	i	-0.8%	-1.6%	-22.2%
COc1cc(SC)ccc1C(=O)N1CCCc2ccccc21	-16.4%	?	i	-17.0%	-11.2%	?
C=CCOc1ccc(CN(C)c2ccc(S(=O)(=O)N3CCN(C)CC3)cc2[N+](=O)[O-])cc1	-22.1%	?	?	-27.5%	-0.4%	?
COc1ccc(S(=O)(=O)Nc2ccc(-n3cnnn3)cc2)cc1[N+](=O)[O-]	·	-29.8%	i	-8.1%	-0.8%	-11.4%
CCCCOC(=O)Nc1sc2c(c1C(=O)OC)CCC2	-11.2%	-19.5%	i	-14.7%	3.3%	8.8%
Cc1nc(-c2ccccc2)sc1-c1ccc(SCC(=O)Nc2ccccc2)nn1	·	23.1µM*	·	-8.7%	-9.6%	?

Compound activity from PubChem.
